Assay outcomes: PubChem, University of Kansas High Throughput Screening Laboratory
Pf apPOL block – Pf-apPOL DNA polymerase inhibition; actives 0.25% (n = 210,000); inhibition, % at 10 µM; AID 1794808; Recombinant Pf-apPOL, molecular beacon fluorescence, 1.5 h
mHTT-CaM PPI inh – inhibitors of human mutant huntingtin-calmodulin interaction; P42858; AlphaScreen His-mHTT/GST-CaM binding, luminescence; inhibition, % at 15 µM; actives 3.6% (n = 190,000);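 also: 0% = both proteins with DMSO and 100% = one protein alone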
Target sequence (P42858 whole entry, looked up, stated change not applied): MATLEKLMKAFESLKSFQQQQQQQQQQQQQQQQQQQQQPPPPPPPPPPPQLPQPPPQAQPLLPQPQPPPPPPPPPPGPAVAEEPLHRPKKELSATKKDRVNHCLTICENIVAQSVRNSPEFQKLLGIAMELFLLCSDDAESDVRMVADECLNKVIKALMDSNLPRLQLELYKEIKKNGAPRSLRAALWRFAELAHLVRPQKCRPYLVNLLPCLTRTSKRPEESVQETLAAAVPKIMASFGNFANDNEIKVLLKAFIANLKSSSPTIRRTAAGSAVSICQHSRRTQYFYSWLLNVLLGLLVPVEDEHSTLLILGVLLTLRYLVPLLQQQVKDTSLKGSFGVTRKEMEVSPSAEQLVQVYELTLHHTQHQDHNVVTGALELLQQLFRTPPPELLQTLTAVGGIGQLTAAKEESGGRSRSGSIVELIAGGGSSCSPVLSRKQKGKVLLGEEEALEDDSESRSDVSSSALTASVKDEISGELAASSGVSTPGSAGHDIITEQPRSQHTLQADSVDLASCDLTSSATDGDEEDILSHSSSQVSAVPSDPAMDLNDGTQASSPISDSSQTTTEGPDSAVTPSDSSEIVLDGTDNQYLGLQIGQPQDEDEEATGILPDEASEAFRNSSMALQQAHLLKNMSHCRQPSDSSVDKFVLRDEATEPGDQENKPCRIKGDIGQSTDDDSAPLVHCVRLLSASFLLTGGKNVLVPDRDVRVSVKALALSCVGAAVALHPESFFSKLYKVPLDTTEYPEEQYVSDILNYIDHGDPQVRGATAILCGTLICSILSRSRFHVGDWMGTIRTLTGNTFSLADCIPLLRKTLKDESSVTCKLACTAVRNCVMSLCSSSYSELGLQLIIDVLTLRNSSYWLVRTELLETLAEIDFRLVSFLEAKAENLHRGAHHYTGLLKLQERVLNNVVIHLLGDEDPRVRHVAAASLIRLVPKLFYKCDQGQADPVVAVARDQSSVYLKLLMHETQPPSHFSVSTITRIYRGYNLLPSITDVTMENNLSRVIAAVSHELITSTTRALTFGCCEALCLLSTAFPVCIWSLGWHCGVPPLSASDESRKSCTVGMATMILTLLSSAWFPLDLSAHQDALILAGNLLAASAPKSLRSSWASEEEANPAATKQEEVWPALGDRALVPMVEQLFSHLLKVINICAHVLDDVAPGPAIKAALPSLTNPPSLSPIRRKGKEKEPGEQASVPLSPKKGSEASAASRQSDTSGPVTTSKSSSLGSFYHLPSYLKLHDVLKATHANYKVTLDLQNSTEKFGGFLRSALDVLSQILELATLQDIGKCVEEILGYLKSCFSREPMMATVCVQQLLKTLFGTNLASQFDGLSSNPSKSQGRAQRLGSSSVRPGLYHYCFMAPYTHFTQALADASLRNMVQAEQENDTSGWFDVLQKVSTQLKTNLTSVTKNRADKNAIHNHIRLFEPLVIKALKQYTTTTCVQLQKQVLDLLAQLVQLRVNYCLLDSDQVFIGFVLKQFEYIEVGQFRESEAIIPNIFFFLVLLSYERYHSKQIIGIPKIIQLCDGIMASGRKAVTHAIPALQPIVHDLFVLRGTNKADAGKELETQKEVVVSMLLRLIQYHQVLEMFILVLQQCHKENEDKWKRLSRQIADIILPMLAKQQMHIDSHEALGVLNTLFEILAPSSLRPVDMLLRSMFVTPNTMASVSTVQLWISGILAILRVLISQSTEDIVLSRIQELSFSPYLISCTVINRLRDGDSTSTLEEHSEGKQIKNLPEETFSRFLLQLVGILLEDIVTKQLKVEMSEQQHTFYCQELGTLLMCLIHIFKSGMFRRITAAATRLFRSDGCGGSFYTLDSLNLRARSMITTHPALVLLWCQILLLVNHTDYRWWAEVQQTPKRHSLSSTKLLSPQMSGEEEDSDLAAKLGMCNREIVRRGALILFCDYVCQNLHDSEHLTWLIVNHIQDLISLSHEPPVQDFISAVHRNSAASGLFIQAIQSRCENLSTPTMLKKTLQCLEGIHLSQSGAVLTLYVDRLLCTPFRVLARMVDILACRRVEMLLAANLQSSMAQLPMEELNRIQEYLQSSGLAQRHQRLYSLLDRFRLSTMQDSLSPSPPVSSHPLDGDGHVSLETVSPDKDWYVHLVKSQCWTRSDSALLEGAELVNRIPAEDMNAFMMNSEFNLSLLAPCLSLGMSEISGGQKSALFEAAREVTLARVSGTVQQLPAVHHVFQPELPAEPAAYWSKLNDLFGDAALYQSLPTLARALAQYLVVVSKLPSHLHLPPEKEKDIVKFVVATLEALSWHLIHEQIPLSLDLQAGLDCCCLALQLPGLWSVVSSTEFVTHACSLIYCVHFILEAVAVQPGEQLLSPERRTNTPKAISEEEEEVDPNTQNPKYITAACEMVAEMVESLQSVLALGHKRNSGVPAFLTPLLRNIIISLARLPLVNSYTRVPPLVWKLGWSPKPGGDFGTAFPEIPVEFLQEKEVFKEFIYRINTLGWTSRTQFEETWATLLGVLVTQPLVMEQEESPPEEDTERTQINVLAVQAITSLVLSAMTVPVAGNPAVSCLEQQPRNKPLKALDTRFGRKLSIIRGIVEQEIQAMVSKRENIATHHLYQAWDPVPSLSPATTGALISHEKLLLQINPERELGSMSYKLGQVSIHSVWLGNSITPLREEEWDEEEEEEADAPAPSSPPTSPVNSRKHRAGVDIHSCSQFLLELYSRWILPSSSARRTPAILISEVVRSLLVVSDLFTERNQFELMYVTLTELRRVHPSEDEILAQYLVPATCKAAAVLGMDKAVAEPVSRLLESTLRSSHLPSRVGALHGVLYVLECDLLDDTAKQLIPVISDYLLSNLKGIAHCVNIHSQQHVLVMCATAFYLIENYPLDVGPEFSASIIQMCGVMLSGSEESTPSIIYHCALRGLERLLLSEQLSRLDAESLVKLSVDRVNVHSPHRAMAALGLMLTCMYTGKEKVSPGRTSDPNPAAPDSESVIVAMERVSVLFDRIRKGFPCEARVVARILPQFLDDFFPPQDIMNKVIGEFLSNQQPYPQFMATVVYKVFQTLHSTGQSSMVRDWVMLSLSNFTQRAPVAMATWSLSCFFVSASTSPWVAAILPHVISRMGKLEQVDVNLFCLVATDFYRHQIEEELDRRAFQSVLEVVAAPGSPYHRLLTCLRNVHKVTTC
Active calls of the source: *; i = inactive; . = no result given. Rows were chosen to be rich in hits. Some 3.6% of all compounds tested hit in one or more screens of this group. Rule as the data show it: active = inhibition above about 50%; inactive = the rest.

SMILES	Pf apPOL block	mHTT-CaM PPI inh
COc1cc(C(=O)Nc2ccc(NC(=O)c3ccccc3)cc2)cc(OC)c1OC	1	3
O=S(=O)(Nc1ccccc1F)c1cccs1	-7	4
CCC(C)(C(=O)NC1CCCCC1)N(C)C(=O)Cc1c[nH]c2ccccc12 (stereo not drawn)	-2	7
COC(=O)c1ccc(Oc2c(C)oc3c4c(ccc3c2=O)OCN(Cc2cccnc2)C4)cc1	0	0
CCCc1nn(-c2ccc(Cl)c(Cl)c2)c(CC)c1C(=O)N1CCOCC1	-5	67*
CN1CCN(C2C3CC4CC(C3)CC2C4)CC1 (stereo not drawn)	2	-3
CCn1cc(-c2ccccc2)cc1C(=O)NC(C)c1ccccn1 (stereo not drawn)	-7	23
CCOc1ccc(C2=C(CN(C)C)C(c3ccc(F)cc3)c3ccccc3O2)cc1 (stereo not drawn)	-3	91*
O=C(Cn1cnc([N+](=O)[O-])n1)Nc1cc(Oc2cccc(C(F)(F)F)c2)cc([N+](=O)[O-])c1	-2	51*
CC(C)(C)n1nc2c(c1-n1cccc1)CN(C(=O)c1ccc(=O)[nH]c1)C2	5	21
O=C1OC(c2ccccc2F)=N/C1=C/c1ccc(Cl)cc1Cl	6	-4
CCN(C)c1ccc(/C=C2/C(=O)N(c3cccc(Cl)c3)N=C2C)cc1	-11	68*
CCCCn1c(=N)n(CC(O)COc2ccc(Cl)cc2)c2ccccc21 (stereo not drawn)	2	42
Cc1ccc([N+](=O)[O-])c2c1NC(c1ccc(Br)cc1)C1CC=CC21 (stereo not drawn)	4	97*
Cc1csc(-c2cccc(CN)c2)n1	0	-3
O=C(Cn1cc([N+](=O)[O-])nc1[N+](=O)[O-])Nc1cc(Oc2ccccc2)cc([N+](=O)[O-])c1	0	51*
O=C(Nc1ccc(O)cc1)C1CC=CCC1 (stereo not drawn)	0	70*
CC1(C)C2CCC1(C)C(OCC(O)CN1CCN(c3ccccc3F)CC1)C2 (stereo not drawn)	-3	47
Cn1cc(S(=O)(=O)Nc2cccc(Cl)c2)c2cccnc21	10	-5
COc1ccc([C@H]2C=C3CNS(=O)(=O)[C@H]3C[C@H]2OC(=O)c2ccc(C(F)(F)F)cc2)cc1	-10	100*
CC1=C(C(=O)Nc2ccccc2I)C2(CCCCC2)OC1=O	-4	-7
Cc1cccc(N2CCN(C(=O)C3c4ccccc4CCN3C(=O)C3CC3)CC2)c1 (stereo not drawn)	-2	9
CC(=O)c1ccc(OCc2cn(CC(=O)c3ccc(O)cc3)nn2)cc1	11	4
Cc1ccc(CNC(=O)C2CCN(c3cncnc3N3CCCC3)CC2)o1	-1	9
CC(=O)N(C)C1=C(N2CCCC2)C(=O)c2ccccc2C1=O	-3	15
SMILES	Pf apPOL block	mHTT-CaM PPI inh
COc1ccccc1C1CC(c2ccc(C)cc2)=NN1C(=O)CN1CCCCC1 (stereo not drawn)	-5	40
O=C1CSC(c2cn(-c3ccccc3)nc2-c2cccnc2)N1Cc1ccccc1 (stereo not drawn)	-36	28
CCOc1c(C)cnc2c1c(=O)n(Cc1ccc(C(=O)OC)o1)c(=O)n2C	4	-3
CCOc1ccc(C(=O)N2CCC(n3cnc4ccc(C)cc43)CC2)cc1	-3	77*
Cc1ccc(C(=O)N2CCCn3nc(-c4cccs4)cc3C2)s1	-3	4
CN1C(=O)C2CCCCN2c2ccc(C(=O)N3CCN(c4ccccn4)CC3)cc21 (stereo not drawn)	0	11
CCCN1C(=O)Cc2ccccc2C1C(=O)NCc1ccccc1OC (stereo not drawn)	0	-1
COc1cccc(-c2oncc2CN2CCN(c3ccccc3)CC2)c1	-1	19
Cc1ccc(NC(=O)C2CCN(C(=O)c3cc4ccsc4[nH]3)CC2)c(Br)c1	1	31
CC(C)Cc1nc(SCC(=O)Nc2ccc(S(N)(=O)=O)cc2)n[nH]1	62*	-5
N#Cc1ccc(N=Cc2cc(I)cc(I)c2O)cc1	0	53*
COc1cccc(C(=O)NC(c2ccco2)c2cc(Cl)c3cccnc3c2O)c1 (stereo not drawn)	1	80*
COc1ccc(CCNC(=O)CCN2N=C(c3ccc(C)cc3)CCC2=O)cc1OC	-16	87*
Cn1c(N2CCC(C(=O)N3CCC(Cc4ccccc4)CC3)CC2)cc(=O)n(C)c1=O	-2	75*
COc1ccc(/C=C/C(=O)Nc2c3c(nn2-c2ccc([N+](=O)[O-])cc2)CSC3)cc1OC	-6	45
CCC(=O)Nc1ccc(C2(C(=O)N3CCC(C)CC3)CCCCC2)cc1	7	9
COc1ccccc1C(=O)Nc1cccc(-c2nc3ncccc3o2)c1	3	58*
O=[N+]([O-])c1ccc(Sc2cccs2)c([N+](=O)[O-])c1	.	64*
COc1ccc(/C=N/OCc2nc3c4c5c(sc4ncn3n2)CCCC5)cc1OC	-2	i
Cc1ccc(C2CC(c3cccc(C)c3)=NN2C(=O)CN2CCOCC2)cc1 (stereo not drawn)	-6	85*
O=C(Nc1ccc(Cl)c2c1C(=O)c1ccccc1C2=O)c1ccccc1	-10	6
CC1Cc2nc(SCC(=O)NCc3ccco3)n(C)c(=O)c2S1 (stereo not drawn)	-10	9
O=C(NCc1ccc(-n2ccnc2)cc1)c1cccs1	3	2
Cc1ccc(CNC(=O)c2cc3ccncc3[nH]2)cc1	-11	4
O=C(CSCc1ccc(Cl)cc1)NC1CCCC1	-5	-9
SMILES	Pf apPOL block	mHTT-CaM PPI inh
COc1ccc(-c2cc3nc4c(c(=O)n3[nH]2)CN(C(=O)Cc2cccc(C)c2)CC4)cc1	4	37
O=C(Nc1cnc(N2CCCCCC2)nc1)c1ccccc1C(F)(F)F	6	1
O=c1nc(/C=C/c2ccc(-c3cccc(Cl)c3)o2)cc(C(F)(F)F)[nH]1	-6	91*
O=C(Nc1nc(-c2ccccn2)cs1)c1ccc(N2C(=O)CCC2=O)cc1	-6	100*
Cc1cc(Cl)ccc1N=Cc1nc(-c2ccc([N+](=O)[O-])cc2)oc1O	-5	0
O=c1[nH]c2ccc(Cl)cc2c(-c2ccccc2)c1CN1CCCCC1	0	100*
O=C1C(=O)N(Cc2ccc(F)cc2)c2ccccc21	0	45
Cc1ccccc1-n1nc2c(c1NC(=O)Cc1ccccc1)CS(=O)(=O)C2	-7	5
Cc1nnc2ccc(-c3cccc(NC(=O)c4cc(Br)ccc4Cl)c3)nn12	-4	57*
N=C1S/C(=C\c2ccc(-c3ccc4c(c3)COC4=O)o2)C(=O)N1c1nccs1	-7	41
CN(C)CCCNC(=O)c1ccc(/C=N/O)[n+](C)c1	1	i
Cc1noc(C)c1CN1CCN(C(=O)CN2C(=O)CCC2=O)CC1	-4	-16
COc1cccc(-c2ccc3c(N)c(C(=O)Nc4cccc(F)c4C)sc3n2)c1	1	-22
CNC(=O)N1CCCC(c2cccc(C(=O)NCc3ccc(Cl)cc3)c2)C1 (stereo not drawn)	-7	45
Cc1ccccc1NC(=O)N1CCc2c(c(COCc3cccc(F)c3)nn2C)C1	-1	12
COc1ccc(N2CCN(c3ncc4c(n3)CCN(Cc3ccc(F)cc3)C4)CC2)cc1	-4	57*
O=C(NCCCN1CCOCC1)c1cc2n(n1)CCCN(Cc1ccc(Cl)cc1)C2=O	0	1
CC1=NN(c2ccc(F)cc2)C(=O)/C1=C/c1ccc(N(C)C)cc1	-2	10
